# This is a sample that favours compounds with a hit; in the whole collection about 3.5% have one here.
# LmPK inh – qHTS Assay for Inhibitors of Leishmania Mexicana Pyruvate Kinase (LmPK) | Q27686 | purified LmPK, Kinase-Glo ATP luminescence, 1 h | actives 0.37% (n = 290,000) | Potency, µM (highest dose often 57.5 µM), usual class: inhibitors
# Target sequence (Q27686 whole entry, looked up): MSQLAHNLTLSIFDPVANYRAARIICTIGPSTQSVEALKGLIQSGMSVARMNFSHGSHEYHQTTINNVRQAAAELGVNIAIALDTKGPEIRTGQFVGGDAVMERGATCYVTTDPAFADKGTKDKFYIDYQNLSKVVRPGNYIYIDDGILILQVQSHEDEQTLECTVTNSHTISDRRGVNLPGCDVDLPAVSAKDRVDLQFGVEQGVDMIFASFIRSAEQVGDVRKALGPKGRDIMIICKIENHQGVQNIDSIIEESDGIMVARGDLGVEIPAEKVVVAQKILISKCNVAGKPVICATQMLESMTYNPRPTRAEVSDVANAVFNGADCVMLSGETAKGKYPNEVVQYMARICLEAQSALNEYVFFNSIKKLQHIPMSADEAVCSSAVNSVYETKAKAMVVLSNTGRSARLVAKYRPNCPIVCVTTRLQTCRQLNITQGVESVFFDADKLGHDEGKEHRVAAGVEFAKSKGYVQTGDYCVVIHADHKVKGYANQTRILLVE
#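 Pyruvate kinase activity monitored as ATP production (luciferase luminescence). Conditions: 0.1 nM enzyme, 0.5 mM PEP, 0.1 mM ADP, 1 h, RT; normalized against uninhibited and no-enzyme wells.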
# FBPA Giardia inh – qHTS Assay for Inhibitors of Fructose-1,6-bisphosphate Aldolase from Giardia Lamblia. actives 0.71% (n = 290,000). AID 2451, 2010. Potency, µM (titrated, usually from 59.6 µM), most hits filed as inhibitors. A8B2U2. purified Giardia FBPA; further: nearly all actives have a fitted effect of over 55% in size
#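 Giardia FBPA (40 nM reagent) was preincubated 10 min at RT with compound (up to 57.5 uM final), then substrate plus GAPDH/TPI/NAD/arsenate coupling system with diaphorase/resazurin was added; resorufin fluorescence (525/598 nm) was read after 20 min.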
# Sm TGR inh – qHTS Assay for the Inhibitors of Schistosoma Mansoni Peroxiredoxins | Schistosoma mansoni thioredoxin glutathione reductase (TGR), Q962Y6 | purified TGR, DTNB reduction, TNB absorbance 405 nm | Potency, µM (highest dose often 114 µM), usual class: inhibitors | actives 3% (n = 360,000) | AID 485364, 2010; further: nearly all actives have a fitted effect of over 60% in size
#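 TGR 20 nM + NADPH 100 uM (dispensed conc.), cpd preinc 15 min RT; start with NADPH (500 uM addition) then DTNB (15 mM addition). Kinetic TNB absorbance, 405 nm filter. Four-parameter Hill fit across titration.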
# TbPYK inhibitor – qHTS of Trypanosoma Brucei Inhibitors | TbPYK enzyme, Kinase-Glo Plus ATP luminescence, 45 min | Potency, µM (doses to about 76.8 µM), usual class: inhibitors | actives 0.12% (n = 410,000) | AID 624173, 2012; further: nearly all actives have a fitted effect of over 50% in size
#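 Quantitative HTS: titrated library compounds versus trypanosomal pyruvate kinase in TEA buffer (pH 7.2) containing KCl, MgCl2, BSA and Tween-20. Reactions were initiated with ADP, 130 uM final. Kinase-Glo Plus luminescence was read after 45 min at RT.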
# NS1 function inh – qHTS Assay for Inhibitors of Influenza NS1 Protein Function; AID 2326, 2010; actives 0.4% (n = 270,000); Potency, µM (doses to about 46.1 µM); calls by dose curve; further: actives are rising curves; nearly all actives have a fitted effect of over 50% in size
#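 Read-out: OD600 growth recovery of NS1-expressing budding yeast. Cells grown overnight at 30C in -URA glucose medium, washed, resuspended and diluted 1:100 in 2% galactose assay medium, pH 6.0. Same strain lacking NS1 served as positive control.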
# RE007 growth inh – qHTS Assay for Inhibitors of the HIV-1 protein Vpr | S. pombe RE007 Vpr strain, BacTiter-Glo ATP luminescence, 24 h | Potency, µM (highest dose often 92.2 µM), usual class: inhibitors | actives 0.21% (n = 360,000) | AID 651644, 2012; active means well fitted falling curve with a large enough effect; inconclusive means small, poorly fitted or top-dose-only effect; inactive means no such curve, though single readings can be large or run the other way; further: nearly all actives have a fitted effect of over 50% in size
#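 Fission yeast strain RE007, carrying one chromosomally integrated HIV-1 vpr copy, was seeded at OD 0.01 in PMG+AL medium with 23 nL pinned compound. After 24 h at 30 °C and 99% humidity, viability was read by BacTiter-Glo luminescence.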
# Hits are given with their value; i = inactive; ? = inconclusive; nt = not tested or not shown; ! = not active in a repeat; [ ] = remark or other dose. Unless noted, the call rests on the fitted dose curve; in most records, active means well fitted curve in the direction sought with a large enough effect; inconclusive means small, poorly fitted or top-dose-only effect, or another doubt; inactive means no such curve, though single readings can be large; an effect the other way counts as inactive or inconclusive.
SMILES,LmPK inh,FBPA Giardia inh,Sm TGR inh,TbPYK inhibitor,NS1 function inh,RE007 growth inh
COc1cc(CN2CCc3ccc(NC(=O)CCc4ccccc4OC)cc3C2)ccc1O,i,i,13µM,i,i,i
CCc1ccc(S(=O)(=O)c2nnn3c2nc(Nc2cccc(C)c2C)c2sccc23)cc1,nt,nt,i,i,nt,nt
CC(=O)c1ccc(-n2c(CCC(=O)O)ccc2-c2ccc(Br)cc2)cc1,i,i,?,i,i,i
COc1cccc(NC(=S)NCc2ccccc2)c1,i,i,i,i,i,i
CC(N=Cc1cccc(O)c1O)c1ccccc1 (stereo not drawn),i,?,5.6µM,?,i,i
Cc1onc(-c2ccccc2)c1-c1n[nH]c(=S)n1-c1ccccc1Cl,18µM,i,i,?,i,i
CCN(CC)C(=O)CC(c1ccccc1)c1ccco1 (stereo not drawn),i,i,?,i,i,i
Cc1coc2c1C(=O)C(=O)c1c-2ccc2c1CCCC2(C)C,i,17.7µM!,10µM,i,i,i
Cc1nc(-c2ccccc2)sc1-c1ccc(SCC(=O)Nc2ccccc2)nn1,nt,nt,i,i,nt,nt
CCN=C1S/C(=C\c2ccc(Sc3ccc(Cl)cc3)o2)C(=O)N1CC,i,i,45µM,i,i,i
CC1(c2cc(F)ccc2F)NC(=O)N(CC(=O)Nc2cccc(S(=O)(=O)N3CCCC3)c2)C1=O (stereo not drawn),nt,nt,i,i,nt,i
C/C(=N\Nc1ccc(S(=O)(=O)N2CCOCC2)cc1[N+](=O)[O-])C(C)C,i,i,40µM,i,nt,i
N#CC1=C2SCN(Cc3ccco3)CN2C(=O)CC1c1ccc(Cl)cc1 (stereo not drawn),i,?,i,?,i,i
CC(=O)N1c2ccccc2C(CBr)=CC1(C)C,i,i,13µM,i,i,i
O=C(NCc1ccco1)C1CC(c2ccc(Cl)c(Cl)c2)=NO1 (stereo not drawn),i,i,i,i,i,i
Cc1ccc(-c2cc(O)cc3sc(=O)oc23)cc1C,i,i,i,i,i,40µM
Cc1ccc(C(=O)Nc2ncc(C)s2)o1,13µM,i,i,i,i,i
C/C(=N\NC(=O)c1csc(C)c1C)c1ccco1,14µM,i,i,i,i,i
C=CC1=C(C(=O)O)N2C(=O)C(NC(=O)/C(=N\O)c3csc(N)n3)C2SC1 (stereo not drawn),nt,?,nt,i,nt,nt
CCn1c(N2CCN(CC(=O)c3c(C)n(C)c4ccccc34)CC2)nc2c1c(=O)[nH]c(=O)n2C,i,i,i,i,i,i
Cc1nnc(Sc2cc(NCCCO)c([N+](=O)[O-])c3nonc23)s1,i,?,0.32µM,i,i,i
CCOC(=O)C1CCN(C(C(=O)NC2CCCCC2)c2ccc(OC)cc2)CC1 (stereo not drawn),i,i,i,i,i,i
Cc1ccc(-c2nc(CCNC(=O)C(=O)Nc3c(C)cccc3C)cs2)cc1,nt,nt,i,i,nt,nt
CC(C)N1C(=O)CC2(CC[N+](C)(CCOC(=O)C(O)(c3ccccc3)c3ccccc3)CC2)C1=O (stereo not drawn),i,i,i,i,?,i
CCOC(=O)c1c(-c2ccc(C)o2)csc1NC(=O)CSc1nnnn1-c1ccccc1,i,i,5.6µM,?,?,i
SMILES,LmPK inh,FBPA Giardia inh,Sm TGR inh,TbPYK inhibitor,NS1 function inh,RE007 growth inh
Cn1nnnc1SCCCNCc1cc(Br)ccc1OCc1ccccc1,nt,nt,i,i,nt,nt
O=C(NCCc1csc(-c2ccc(C(F)(F)F)cc2)n1)c1ccc(F)c(F)c1,nt,nt,i,i,nt,nt
O=S(=O)(NC(=S)NC1CCCCC1)c1ccc(Cl)cc1,i,i,13µM,i,i,i
CN1C(=O)Cc2cc(S(=O)(=O)CCC(=O)N3CCN(c4ccccc4F)CC3)ccc21,nt,nt,i,i,nt,nt
COc1cccc(NC(=S)Nc2ccc(Br)cc2Cl)c1,i,i,22µM,i,i,i
Cc1ccc2c(CC(=O)N3CCN(c4cccc(Cl)c4)CC3)coc2c1C,nt,nt,i,i,nt,nt

# Screening results: PubChem BioAssay, National Center for Advancing Translational Sciences (NCATS)
